High-throughput results (PubChem BioAssay)
IDH1 R132H inh – inhibitors of human mutant IDH1 R132H | Potency, µM (highest dose often 76.6 µM), without a hit: at the highest dose activity change, negative = inhibition, hits mostly inhibitors | IDH1-R132H enzyme, NADPH consumption, diaphorase/resazurin fluorescence | 390,000 compounds, 0.093% hits | O75874 | AID 602179; note: nearly all actives have a fitted effect of over 65% in size
Target sequence (O75874 whole entry R132H, stated change not applied): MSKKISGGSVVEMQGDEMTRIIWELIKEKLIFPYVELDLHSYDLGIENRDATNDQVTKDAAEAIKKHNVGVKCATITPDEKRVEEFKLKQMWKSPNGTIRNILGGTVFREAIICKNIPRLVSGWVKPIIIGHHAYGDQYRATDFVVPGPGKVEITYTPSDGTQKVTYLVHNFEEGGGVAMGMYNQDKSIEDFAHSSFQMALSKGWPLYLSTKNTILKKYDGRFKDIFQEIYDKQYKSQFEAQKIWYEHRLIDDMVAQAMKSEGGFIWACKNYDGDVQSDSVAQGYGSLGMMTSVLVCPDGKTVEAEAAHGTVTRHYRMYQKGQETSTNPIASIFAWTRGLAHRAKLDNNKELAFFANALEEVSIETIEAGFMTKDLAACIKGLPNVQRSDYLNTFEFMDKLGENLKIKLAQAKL
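IDH1-R132H (0.5 ug/mL dispensed) in pH 7.5 Tris buffer was preincubated 30 min with compound, then given a substrate mix of 0.016 mM NADPH and 2 mM alpha-KG for 80 min at room temperature; remaining NADPH was read by diaphorase/resazurin fluorescence.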
Sfp inh – blocks B. subtilis Sfp PPTase activity | Q9F4F7 | Biochemical Sfp PPTase activity, qHTS | Potency, µM, for the others: largest response in the series, negative = inhibition, hits mostly inhibitors | 310,000 compounds, 3.5% hits | AID 1490;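 note: the enzyme is Sfp with the accession as filed and its product quenches rhodamine fluorescence; 0% = enzyme reaction without inhibitor and -100% = no enzyme wells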
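Fluorescence-quenching assay: 15 nM Sfp-PPTase preincubated 15 min at room temperature with compound, then 5 uM rhodamine-CoA and 12.5 uM BHQ-2-labelled YbbR peptide added. Fluorescence (ex 525/em 598 nm) read at start and after 30 min; difference gives rate.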
rTrxR1 inhibitor – inhibitors of rat thioredoxin reductase 1; O89049; recombinant rTrxR1, NADPH fluorescence consumption, selenite substrate; Potency, µM (doses to about 114 µM), inactives show at the top dose activity change, negative = inhibition, actives largely listed as inhibitors; 390,000 compounds, 1% hits; AID 588453; note: nearly all actives have a fitted effect of over 65% in size
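Rat TrxR1 (90 nM in the dispensed reagent) was pre-reduced with 400 uM NADPH for 5 min at room temperature, then incubated with compound for 15 min. After 400 uM selenite was added, NADPH fluorescence (Ex 340/Em 450 nm) was followed for 8 min.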
VDR inh – blocks the human vitamin D receptor; VDR-SRC2-3 peptide fluorescence polarization, 2 h; 400,000 compounds, 0.93% hits; Potency, µM, inactives show max response, negative = inhibition, actives largely listed as inhibitors
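Measured by FP: displacement of SRC2-3 coactivator peptide from VDR by library compounds, following a two-hour ambient incubation.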
TrxR1 substrate – rat thioredoxin reductase 1 substrate activity; Potency, µM (doses to about 114 µM), inactives show at the highest dose activity change, negative = substrate turnover; 390,000 compounds, 0.01% hits; O89049; purified TrxR1 substrate turnover, NADPH consumption readout; note: nearly all actives have a fitted effect of over 50% in size
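Rat TrxR1, dispensed at 90 nM, was prereduced with 400 uM NADPH (final) for 5 min at ~22 deg C, then incubated with compound 15 min before 400 uM selenite. A first-read NADPH fluorescence drop versus no-compound background flagged substrates.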
PLK1 PBD inh – PLK1 (human) polo-box domain binding inhibition; P53350; Plk1 PBD binding of FITC phosphopeptide, fluorescence polarization; Potency, µM, without a hit: max response, negative = inhibition, hits mostly inhibitors; 360,000 compounds, 2.8% hits; AID 720504; note: series mostly up to about 57 µM; nearly all actives have a fitted effect of over 65% in size
Numbers without * were called inactive; ! = a repeat was not active; [ ] = remark or other dose. Only some compounds are listed: those with a hit (about 5.2% of all), similar ones and a draw of the others. Calls come from the whole dose curve; as a rule, active = well fitted curve in the direction sought with a large enough effect; inconclusive = small, poorly fitted or top-dose-only effect, or another doubt; inactive = no such curve, though single readings can be large; an effect the other way counts as inactive or inconclusive. Unless noted, % is set by controls: 0 for no effect and ±100 for the full control effect; potency is the fitted concentration of half-maximal effect.

Results for N#C/C(=C\c1ccccc1)C(=O)N(c1ccccn1)C1CCCCC1 ?
IDH1 R132H inh: 3.5%; Sfp inh: -4.2%; rTrxR1 inhibitor: inconclusive; VDR inh: 25.1µM*; TrxR1 substrate: -18.2%; PLK1 PBD inh: -13.1%

What do the screens show for `CN(C)c1ccc(-c2nc3cnccn3c2Nc2ccc3c(c2)OCCO3)cc1`?
IDH1 R132H inh: -0.5%; Sfp inh: -15.8%; rTrxR1 inhibitor: 13.4%; VDR inh: 12.7%; TrxR1 substrate: 1.9%; PLK1 PBD inh: -5.8%

How did O=C(O)c1ccccc1NC(c1ccccc1)c1ccc2cccnc2c1O (stereo not drawn) do in these assays?
IDH1 R132H inh: 2.3%; rTrxR1 inhibitor: inconclusive; VDR inh: 35.5µM*; TrxR1 substrate: 9.9%[11.4 µM]; PLK1 PBD inh: 0.597µM*

How did CCCn1c(C)nc2c(NC(C)CCCN(CC)CC)nc(C)nc21 (stereo not drawn) do in these assays?
Sfp inh: 17.8%

How did CC/C(=C\c1ccc(C(=O)OC)cc1)c1cc(OC)cc2oc3ccccc3c12 do in these assays?
rTrxR1 inhibitor: 74.5%; TrxR1 substrate: 129.4%

Results for Cc1ccc2nc(N)[nH]c(=O)c2c1Sc1ccncc1 ?
Sfp inh: 8.3%; VDR inh: -0.6%

How did CC(=O)Oc1cccc(N2C(=O)C3C4C=CC(C4=C(C)C)C3C2=O)c1 (stereo not drawn) do in these assays?
IDH1 R132H inh: -0.6%; Sfp inh: 56.2µM*; rTrxR1 inhibitor: 39.8µM*; VDR inh: inconclusive; TrxR1 substrate: 1.3%; PLK1 PBD inh: 16.8µM*

What do the screens show for `CCOc1cc(N2CCOCC2)c(OCC)cc1NC(=S)NCCCOC`?
IDH1 R132H inh: 11.1%; Sfp inh: -26.8%; rTrxR1 inhibitor: 35.3%[57.1 µM]; VDR inh: -5.9%; TrxR1 substrate: -11.0%[57.1 µM]; PLK1 PBD inh: -0.8%

Results for CCCCCC(CC)COC(=O)CC(C(=O)OCC(CC)CCCC)S(=O)(=O)O (stereo not drawn) ?
Sfp inh: -13.1%

What do the screens show for `COc1cc(/C=C/c2ccnc3ccccc23)ccc1N(C)C`?
rTrxR1 inhibitor: -8.9%; TrxR1 substrate: -7.9%

What do the screens show for `COc1ccc(C=C(C(C)=O)C(C)=O)cc1OC`?
IDH1 R132H inh: 1.3%; Sfp inh: 13.6%; rTrxR1 inhibitor: 44.7µM*; VDR inh: 7.0%; TrxR1 substrate: -17.0%; PLK1 PBD inh: -18.6%

What do the screens show for `O=C(Cn1cnc(S(=O)(=O)N2CCCC2)c1)Nc1ccccc1`?
IDH1 R132H inh: 3.9%; Sfp inh: 20.2%; rTrxR1 inhibitor: 22.7%; VDR inh: -24.0%; TrxR1 substrate: 6.2%; PLK1 PBD inh: -18.4%

Results for CN(C)C(=O)c1cccc(-c2csc(N3CCC(C(N)=O)CC3)n2)c1 ?
rTrxR1 inhibitor: 5.8%; VDR inh: -11.2%; TrxR1 substrate: -5.4%

Results for Cc1nn2c(N)csc2nc1=O ?
Sfp inh: 50.1µM*

How did COc1ccc(NC(=O)C(CCSC)N2C(=O)c3ccccc3C2=O)cc1 (stereo not drawn) do in these assays?
IDH1 R132H inh: -0.5%; Sfp inh: 50.1µM*; rTrxR1 inhibitor: -4.3%; VDR inh: -9.8%; TrxR1 substrate: -6.2%; PLK1 PBD inh: -18.7%

Results for CC(C)CCN1C(=O)c2ccccc2C1c1nnnn1-c1ccc2c(c1)OCCO2 (stereo not drawn) ?
PLK1 PBD inh: -3.9%

How did Cn1nc(-c2ccc(Cl)cc2)nc2c(=O)n(C)c(=O)nc1-2 do in these assays?
Sfp inh: -19.7%; rTrxR1 inhibitor: inconclusive; VDR inh: inconclusive; TrxR1 substrate: 17.8µM*

Results for CCN(C(=O)c1sc2nc3n(c(=O)c2c1C)CCCCC3)c1ccc(OC)cc1 ?
IDH1 R132H inh: 6.1%; rTrxR1 inhibitor: 70.8µM*; VDR inh: 5.9%; TrxR1 substrate: -1.3%

Results for Cc1ccc(CNC(=O)CC(C)S(=O)(=O)c2ccc3c(c2)NC(=O)CO3)cc1 (stereo not drawn) ?
IDH1 R132H inh: -11.7%; Sfp inh: 9.6%; rTrxR1 inhibitor: 22.9%; VDR inh: -14.8%; TrxR1 substrate: -0.4%; PLK1 PBD inh: -7.9%

What do the screens show for `C=CCn1c(SCC(=O)Nc2ccc(O)cc2)nc2sc(C)c(C)c2c1=O`?
IDH1 R132H inh: 1.6%; rTrxR1 inhibitor: 3.9%; VDR inh: -4.1%; TrxR1 substrate: -0.6%; PLK1 PBD inh: inconclusive

Results for O=[N+]([O-])c1ccc(O)c(/C=N/n2cnc3ccccc32)c1 ?
IDH1 R132H inh: 4.6%; Sfp inh: 6.6%; rTrxR1 inhibitor: -19.8%; VDR inh: -3.1%; TrxR1 substrate: -17.9%; PLK1 PBD inh: -5.9%

What do the screens show for `CC(=O)c1ccc(OCC(O)CN(C)Cc2cccs2)cc1` (stereo not drawn)?
IDH1 R132H inh: 1.1%; Sfp inh: 56.2µM*; rTrxR1 inhibitor: 10.2%; VDR inh: 9.9%; TrxR1 substrate: 1.7%; PLK1 PBD inh: -9.0%

Results for CCOC(=O)C1C(=O)N(C(=O)c2cncc(Br)c2)CC1c1ccccc1 (stereo not drawn) ?
IDH1 R132H inh: 2.1%; Sfp inh: -3.0%; rTrxR1 inhibitor: -5.3%; VDR inh: inconclusive; TrxR1 substrate: 11.0%[57.1 µM]; PLK1 PBD inh: 2.99µM*

What do the screens show for `CC(=O)Nc1cccc(/C(C)=N\NC(=O)c2ccc(Cn3nc([N+](=O)[O-])c(Cl)c3C)o2)c1`?
IDH1 R132H inh: -5.1%; Sfp inh: 0.5%; rTrxR1 inhibitor: 11.3%; VDR inh: inconclusive; TrxR1 substrate: 1.6%[57.1 µM]; PLK1 PBD inh: 21.2µM*

Results for CCC(C)C1NC(=O)C(Cc2ccc(O)cc2)NC(=O)C(N)CSSCC(C(=O)N2CCCC2C(=O)NC(CC(C)C)C(=O)NCC(N)=O)NC(=O)C(CC(N)=O)NC(=O)C(CCC(N)=O)NC1=O (stereo not drawn) ?
Sfp inh: -4.0%; VDR inh: 12.6µM*!

How did O=C(Cn1cc(COc2cc(F)cc(F)c2)nn1)c1ccc(O)cc1 do in these assays?
IDH1 R132H inh: 18.7%; rTrxR1 inhibitor: 8.8%; VDR inh: -8.7%; TrxR1 substrate: -3.6%; PLK1 PBD inh: -8.3%

What do the screens show for `O=C(Nc1ccc2nc3n(c(=O)c2c1)CCCC3)c1cccnc1Cl`?
IDH1 R132H inh: 10.1%; rTrxR1 inhibitor: 46.5%; VDR inh: inconclusive; TrxR1 substrate: 23.4%; PLK1 PBD inh: 18.9µM*
